According to the supplement of paper PMC3545927:
The other results are listed elsewhere or left out. How many sequences the whole screen found active is unknown.

Target: furin, P09958
Assay: furin cleavage Z-score vs untreated control; higher = more cleavage, active = 3.5 or more, inactive = 1 or less, 8 variable residues between constant flanks
Summary of the method: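 To give the cleavage Z-score, log read counts were set against furin-free reactions, lowess-adjusted and scaled by median absolute deviation. These counts came from PCR adapter-tagged, sequenced DNA released when purified furin cut 8-mer peptides fused to a cDNA oligonucleotide and held on magnetic beads by their N-terminus. Digests were 0.01 ml, 1:10 enzyme:substrate, in 50 mM HEPES pH 7.5 with CaCl2 and NaCl, for 7.5, 15 or 30 min.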

Chain of furin, P09958 (P09958 whole entry): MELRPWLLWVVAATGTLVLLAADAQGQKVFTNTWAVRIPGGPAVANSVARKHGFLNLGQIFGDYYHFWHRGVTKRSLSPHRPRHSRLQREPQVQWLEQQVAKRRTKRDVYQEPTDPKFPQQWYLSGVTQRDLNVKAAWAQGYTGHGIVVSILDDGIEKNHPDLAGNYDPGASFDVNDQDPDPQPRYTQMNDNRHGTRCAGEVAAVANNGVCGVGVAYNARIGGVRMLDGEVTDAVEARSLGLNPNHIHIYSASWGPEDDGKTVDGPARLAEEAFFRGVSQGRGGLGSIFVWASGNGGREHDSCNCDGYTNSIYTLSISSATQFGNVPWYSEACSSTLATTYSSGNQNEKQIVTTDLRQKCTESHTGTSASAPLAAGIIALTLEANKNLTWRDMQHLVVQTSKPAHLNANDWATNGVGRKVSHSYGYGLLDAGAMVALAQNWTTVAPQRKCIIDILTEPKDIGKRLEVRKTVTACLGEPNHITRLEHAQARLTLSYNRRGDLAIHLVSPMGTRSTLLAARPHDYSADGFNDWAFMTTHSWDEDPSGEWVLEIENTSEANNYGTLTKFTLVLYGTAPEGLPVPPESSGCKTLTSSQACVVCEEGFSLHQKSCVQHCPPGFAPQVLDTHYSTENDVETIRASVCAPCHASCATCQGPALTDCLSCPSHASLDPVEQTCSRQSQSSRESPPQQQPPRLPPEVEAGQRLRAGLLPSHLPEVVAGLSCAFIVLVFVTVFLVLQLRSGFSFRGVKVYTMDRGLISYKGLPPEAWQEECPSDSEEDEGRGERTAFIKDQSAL

Row | Sequence | furin cleavage Z-score (7.5 min) | furin cleavage Z-score (15 min) | furin cleavage Z-score (30 min)
1 | CADVKFPGGGAGNASASA [HC171] | -0.433 (inactive) | -1.81 (inactive) | -2.39 (inactive)
2 | CACLVDYPYRAGNASASA [HC464] | -1.54 (inactive) | -2.22 (inactive) | 0.308 (inactive)
3 | CAKMQRAPRDAGNASASA [FS-451] | -0.25 (inactive) | -0.389 (inactive) | -0.0248 (inactive)
4 | CAPPGRMCRVAGNASASA [FS-1549] | 0.819 (inactive) | 0.646 (inactive) | 1.21
5 | CACSRRKPRDAGNASASA [FS-752] | 11.2 (active) | 11.6 (active) | 9.05 (active)
6 | CAQKGRKPRDAGNASASA [FS-1056] | 15 (active) | 14.9 (active) | 10.2 (active)
7 | CATRGRQPRVAGNASASA [FS-1575] | 0.424 (inactive) | 0.857 (inactive) | 1.04
8 | CAPKRRKPRVAGNASASA [FS-1242] | 8.95 (active) | 11.6 (active) | 8 (active)
9 | CAPCRRKPRDAGNASASA [FS-838] | 14.7 (active) | 14.2 (active) | 11.5 (active)
10 | CAVVQCSMSYAGNASASA [HC2042] | 0.93 (inactive) | 0.804 (inactive) | 0.223 (inactive)
11 | CASMSYSWTGAGNASASA [HC1371] | -1.4 (inactive) | -0.78 (inactive) | -0.275 (inactive)
12 | CAVVCCSMMYAGNASASA [HC2066] | 0.37 (inactive) | -1.1 (inactive) | -0.477 (inactive)
13 | CAEWPCHRPSAGNASASA [HC2328] | 2.33 | 0.752 (inactive) | 0.743 (inactive)
14 | CALRDIWDWIAGNASASA [HC1149] | -0.31 (inactive) | 1.9 | 1.08
15 | CAMMNWSPTTAGNASASA [HC322] | -3.83 (inactive) | 0.346 (inactive) | -1.29 (inactive)
16 | CALDLSGWFTAGNASASA [HC1643] | 1.07 | 0.845 (inactive) | -0.793 (inactive)

Row | Sequence | furin cleavage Z-score (7.5 min) | furin cleavage Z-score (15 min) | furin cleavage Z-score (30 min)
17 | CAQALDCEIYAGNASASA [HC1591] | -1.45 (inactive) | 0.168 (inactive) | -0.351 (inactive)
18 | CATKDNFKRSAGNASASA [FS-727] | 2.99 | 1.62 | 3.93 (active)
19 | CATKDRKRRSAGNASASA [FS-880] | 13.4 (active) | 13.2 (active) | 8.6 (active)
20 | CATDDDFERSAGNASASA [FS-629] | -0.626 (inactive) | -1.72 (inactive) | 0.0381 (inactive)
21 | CAKRGRKRRSAGNASASA [FS-1021] | 13.5 (active) | 12.1 (active) | 11.2 (active)
22 | CAKRGREFRIAGNASASA [FS-909] | 0.58 (inactive) | -0.852 (inactive) | -0.651 (inactive)
23 | CATKADKRRSAGNASASA [FS-1093] | 1.16 | -0.227 (inactive) | 0.33 (inactive)
24 | CARVTRYSNIAGNASASA [FS-2198] | -0.808 (inactive) | -0.0709 (inactive) | 0.615 (inactive)
25 | CAEMVVCCSMAGNASASA [HC2126] | -1.21 (inactive) | -1.21 (inactive) | 0.778 (inactive)
26 | CATTPGSGSWAGNASASA [HC42] | -0.496 (inactive) | -0.533 (inactive) | -0.629 (inactive)
27 | CADDVVCCSMAGNASASA [HC2111] | -0.752 (inactive) | 0.00684 (inactive) | -0.0395 (inactive)
28 | CARHRKHSPQAGNASASA [FS-2680] | 0.00638 (inactive) | 0.0202 (inactive) | -0.323 (inactive)
29 | CARMRRHHHHAGNASASA [FS-2158] | 2.42 | 4.46 (active) | 5.23 (active)
30 | CAMEECSQHHAGNASASA [HC1775] | 1.05 | -0.421 (inactive) | 0.321 (inactive)
31 | CARHRRHHHQAGNASASA [FS-2337] | 2.13 | 3.45 | 4 (active)
